Source: PubChem BioAssay (NCI)
The panel holds about 83,000 compounds, 20% with a hit somewhere; the sample as a whole holds those more often.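 Single-concentration screen, 48 h exposure, 96-well plates. Endpoint: percent growth. Below 10 = active.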 Unmarked numbers belong to inactive results. Calls of active or inactive are those of the source.

What was measured:
Experiment in all cases: NCI-60 one-dose screen, 48 h (100 = growth as untreated, 0 = no growth, -100 = all killed)
Details in all cases: 10 µM unless noted
HCT-15 colon = tested on: HCT-15 colon
HT29 colon = tested on: HT29 colon
SNB-75 CNS = tested on: SNB-75 CNS
SNB-19 CNS = tested on: SNB-19 CNS
U251 CNS = tested on: U251 CNS
PC-3 prostate = tested on: PC-3 prostate
UACC-62 melanoma = tested on: UACC-62 melanoma
LOX IMVI melanoma = tested on: LOX IMVI melanoma
SK-MEL-28 melanoma = tested on: SK-MEL-28 melanoma
SK-MEL-5 melanoma = tested on: SK-MEL-5 melanoma

SMILES	growth (HCT-15 colon)	growth (HT29 colon)	growth (SNB-75 CNS)	growth (SNB-19 CNS)	growth (U251 CNS)	growth (PC-3 prostate)	growth (UACC-62 melanoma)	growth (LOX IMVI melanoma)	growth (SK-MEL-28 melanoma)	growth (SK-MEL-5 melanoma)
CCOC(=O)C1=C(N)Oc2c(sc3c(CC)cccc23)C1c1ccc(F)cc1 (stereo not given)	22.4%	40.4%	-2.89% (active)	35%	40.6%	26.1%	22%	35%	53.8%	–
OC(COc1ccccc1)CN1CCN(c2ccc(Cl)cc2)CC1 (stereo not given)	115%	101%	95.2%	95.4%	102%	82%	90.3%	101%	96.9%	–
CN1CCN(c2ccc(-c3ccc4ncc(C#N)c(Nc5ccc(F)c(Cl)c5)c4c3)cn2)CC1	13.4%	36.6%	64.1%	74.7%	57%	58.5%	86%	68.8%	70.3%	–
CC1=C(SCCC(=O)OC(C[Se]C2=C(C)C(=O)c3ccccc3C2=O)C(=O)NC(C)(C)C)C(=O)c2ccccc2C1=O (stereo not given)	1.48% (active)	-5.09% (active)	-95.9% (active)	-92.6% (active)	-69% (active)	-64% (active)	-91.2% (active)	-52.2% (active)	-96% (active)	–
CCOC(=O)CCN(C(=O)Nc1ccccc1)C1CCCCC1	119%	114%	83.5%	110%	118%	119%	106%	118%	131%	–
CCOC(=O)c1c(C)nc2c(c1N)CC(=O)N2Cc1ccc(F)cc1	95.9%	90%	95%	97.1%	91.2%	80%	90.1%	93.5%	–	–
Cc1oc2nc[nH]c(=O)c2c1C(=O)/C=C/c1ccc(Br)cc1	-27.4% (active)	15.3%	-2.44% (active)	23.5%	12%	25.5%	13.2%	-90.6% (active)	23.9%	–
COc1ccc(/C=C(\C#N)n2nnc3c(F)cccc32)cc1	13.8%	13.4%	-58.8% (active)	30.7%	23.7%	29.8%	29.5%	19.8%	36.4%	–
Cc1nc(NC(=O)COc2ccc(/C=C3\Cc4ccc(Cl)cc4C3=O)cc2)sc1C	104%	114%	108%	106%	99.4%	91.9%	98.8%	72.7%	132%	–
Cc1cc(=O)[nH]c(=O)n1Cc1cn(-c2c3ccccc3nc3ccccc23)nn1	79.2%	113%	103%	87.3%	88.3%	97.3%	85.2%	15.2%	75.6%	–
Cc1nc2ccccc2c(/C=C/c2ccc(Cl)cc2)c1C(=O)/C=C/c1ccc(C(F)(F)F)cc1	-31.6% (active)	3.52% (active)	-79.6% (active)	-80.4% (active)	–	-52.3% (active)	-59.3% (active)	-89% (active)	–	-94.6% (active)
COc1ccc(C(=O)n2nc(-c3ccccc3)nc2N)cc1OC	96.8%	91.9%	81.1%	95.7%	–	87.9%	86.7%	91.7%	107%	93.3%
CCN1C(=O)N(CC)C2Nn3c(s/c(=C4\C(=O)Nc5ccccc54)c3=O)=NC21 (stereo not given)	35.9%	81.2%	19.3%	55.8%	–	30.3%	46.6%	56.9%	60%	41.6%
COc1cc(CCCO)c(OC)c(OC)c1OC	110%	108%	86.9%	96.1%	–	106%	94.8%	98.1%	109%	109%
CCOC(=O)NCCc1ccccc1	118%	102%	78.7%	–	108%	101%	88.8%	93.9%	–	111%
Clc1ccc2c(c1)N(CCCN1CCCC1)c1ccccc1S2	17.6%	21%	75.4%	58.1%	–	18.6%	-36.5% (active)	-52.5% (active)	42.3%	-86.5% (active)
Cc1nc(/N=C(\N)NC(=O)Nc2ccccc2Cl)sc1C	30.1%	18%	-29.2% (active)	44.2%	–	33.1%	45.7%	43.3%	63.2%	32.6%
NC[C@@H]1O[C@H](O[C@@H]2[C@@H](CO)OC(O[C@@H]3[C@@H](O)[C@H](N)C[C@H](N)[C@H]3OC3O[C@H](CN)[C@@H](O)[C@H](O)[C@H]3N)[C@@H]2O)[C@H](N)[C@@H](O)[C@@H]1O (stereo not given in full)	103%	109%	106%	115%	–	111%	118%	101%	111%	–
NC1=C(c2nn[nH]n2)C(c2ccccc2Cl)c2ccc3ccccc3c2O1 (stereo not given)	46.8%	132%	56.7%	79.2%	–	57.5%	71.2%	77.8%	75.6%	58%
COc1ccc(NC2=C(Br)C(=O)C(C)=C(C)C2=O)cc1	91.6%	117%	72%	–	88.3%	73.1%	84.4%	-35.6% (active)	–	92.3%
N/C(=N\c1nc2ccccc2s1)NC(=O)Nc1cccc2ccccc12	18.9%	6.2% (active)	5.83% (active)	34.8%	–	23.5%	29.2%	41.5%	65.3%	14%
Cc1ccc(C(=O)NN2C(=O)CSC2c2ccc(Cl)cc2)cn1 (stereo not given)	90.1%	105%	95.8%	85.6%	–	87.5%	93.5%	97.4%	90.8%	99.2%
O=c1[nH]c2c(ccc3cnccc32)c2c1CCC2	1.99% (active)	7.54% (active)	-33.4% (active)	3.98% (active)	–	0.402% (active)	-81.3% (active)	0.937% (active)	-52.7% (active)	-48.5% (active)
Cn1cc(C(=O)c2nc(-c3cn(C)c4ccc(F)cc34)no2)c2cc(F)ccc21	93.4%	95.5%	87.4%	104%	–	80.3%	88.4%	97.4%	110%	94.2%
[O-][n+]1c2ccccc2[n+]([O-])c2c3ccccc3[nH]c21	78.7%	77.3%	82.6%	85%	–	66.4%	20.7%	98.3%	117%	73.5%
c1ccc(Nc2cc(-c3cccnc3)[nH]n2)cc1	101%	100%	52.8%	77.9%	–	102%	102%	103%	105%	101%
CCOC(=O)c1c2c(n(-c3ccc(C#N)cc3)c1-c1ccccc1)C=CCC2	76.9%	68.2%	83.9%	98.4%	–	70.1%	75%	84%	102%	92.8%
CCCCn1c(-c2ccc(C(=O)O/N=C(\N)c3ccc(OC)cc3)cc2)nc(-c2ccccc2)c1-c1ccccc1	-47.5% (active)	21.8%	-31.1% (active)	23.9%	–	-7.41% (active)	29.1%	-93.1% (active)	47%	41.8%
CCc1cccc2c3c(sc12)C(c1ccc(Cl)cc1)C(C#N)=C(N)O3 (stereo not given)	13.8%	6.86% (active)	-10.2% (active)	27.1%	–	7.23% (active)	22.1%	26.6%	63.4%	29%
CN1CCN(CC(=O)N2c3cccc4cccc(c34)N(C(=O)CN3CCN(C)CC3)C2c2cn(-c3ccccc3)nc2-c2cccc([N+](=O)[O-])c2)CC1	-13.6% (active)	-33.5% (active)	65%	24.9%	–	22.6%	-83.6% (active)	-93.8% (active)	-89.5% (active)	-97.8% (active)
